High-throughput results: PubChem, National Center for Advancing Translational Sciences (NCATS)
Most compounds without a hit are left out; they make up all but 3.1% or so of the library.
PLK1 PBD inh – PLK1 (human) polo-box domain binding inhibition; P53350; Plk1 PBD binding of FITC phosphopeptide, fluorescence polarization; Potency, µM, actives largely listed as inhibitors; 360,000 tested, 2.8% active; also: series mostly up to about 57 µM; nearly all actives have a fitted effect of over 65% in size
TSHR antag – blocks TSH signaling through the human TSH receptor; P16473; AID 504810; activity change, negative = inhibition, % at 11.5 µM; 330,000 tested, 0.2% active; TSHR-expressing cells, TSH-stimulated cAMP HTRF, 2 h; active compounds read low;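 active = activity change below a set negative limit, meaning inhibition stronger than a set level, cut at about -70% in these data; inconclusive = activity change between two set negative limits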
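TSHR-expressing cells were treated with compounds, then stimulated with TSH at EC80 (4nM final) for 2 hours at 37 deg C. Cellular cAMP was measured by HTRF competition between lysate cAMP and cAMP-d2 for a cryptate-labelled anti-cAMP antibody.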
Vif-A3G inh – Vif-A3G binding inhibition; AID 602310; 410,000 tested, 0.076% active; Potency, µM (doses to about 46.1 µM), most hits filed as inhibitors; HeLa A3G-eYFP + Vif (tagged APOBEC3G with the HIV-1 protein that degrades it), YFP fluorescence, overnight; also: nearly all actives have a fitted effect of over 60% in size
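Read-out is eYFP fluorescence (Ex 488/Em 500-530) from Vif-expressing HeLa A3G-eYFP cells; more signal means A3G escaped Vif-mediated degradation. Cells plated overnight, compound pinned in, incubated overnight at 37 deg C.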
Vif-APOBEC3F blk – Vif-A3F binding inhibition. 390,000 tested, 0.2% active. HeLa A3F-eYFP + Vif (tagged APOBEC3F with the HIV-1 protein that degrades it), YFP fluorescence increase. AID 602313. Potency, µM (doses to about 46.1 µM); also: nearly all actives have a fitted effect of over 65% in size
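HeLa cells stably expressing Vif plus C-terminally eYFP-tagged A3F were seeded, incubated overnight at 37 deg C, dosed with compound, incubated overnight again at 37 deg C. Yellow fluorescence (Ex 488/Em 500-530) reported blocked Vif-mediated A3F-eYFP degradation.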
VDR inh – vitamin D3 receptor (human) inhibition; Potency, µM, usual class: inhibitors; AID 504847; VDR-SRC2-3 peptide fluorescence polarization, 2 h; 400,000 tested, 0.93% active; P11473
Target sequence (P11473 whole entry, looked up): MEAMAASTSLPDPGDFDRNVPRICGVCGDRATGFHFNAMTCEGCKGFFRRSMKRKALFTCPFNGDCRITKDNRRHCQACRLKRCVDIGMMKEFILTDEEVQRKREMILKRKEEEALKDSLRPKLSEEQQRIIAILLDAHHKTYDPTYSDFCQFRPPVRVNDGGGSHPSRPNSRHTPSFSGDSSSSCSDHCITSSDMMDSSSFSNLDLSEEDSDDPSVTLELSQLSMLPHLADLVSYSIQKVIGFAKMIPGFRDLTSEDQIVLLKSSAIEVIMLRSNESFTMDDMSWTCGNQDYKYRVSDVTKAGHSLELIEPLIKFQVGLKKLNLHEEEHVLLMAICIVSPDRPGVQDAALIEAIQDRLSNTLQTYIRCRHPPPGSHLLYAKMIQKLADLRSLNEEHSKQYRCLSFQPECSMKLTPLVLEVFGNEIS
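Signal is fluorescence polarization, reporting how far test compounds block the interaction of VDR with the SRC2-3 coregulator peptide after a 2 h room-temperature incubation.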
Of the large screens only hits and unclear results are named; the others gave an inactive call; ! = a repeat was not active. Unless noted, calls follow the shape of the dose curve; as a rule, active = well fitted curve in the direction sought with a large enough effect; inconclusive = small, poorly fitted or top-dose-only effect, or another doubt; inactive = no such curve, though single readings can be large; an effect the other way counts as inactive or inconclusive.

CCOc1ccc(NC(=O)C(=O)NCCN2CCN(S(=O)(=O)c3ccc(C)cc3)CC2)cc1	none
Cn1c(CCC(=O)O)nc2cc(S(=O)(=O)N3CCCC3)ccc21	none
Cc1cccc2cc(C#N)c(SCC(=O)Nc3ccccc3N3CCOCC3)nc12	none
CC(C)(C)Cc1nnc(NC(=O)Cc2ccc([N+](=O)[O-])cc2)s1	PLK1 PBD inh 5.3µM, VDR inh inconclusive
C=C(NNC(C)=O)c1ccc(O)cc1	none (no result: PLK1 PBD inh, TSHR antag, Vif-APOBEC3F blk, VDR inh)
Cc1ccc(NC(=O)/C(C#N)=C\c2ccc(-c3ccc(Cl)cc3)o2)c(C)c1	Vif-APOBEC3F blk 3.2µM (no result: PLK1 PBD inh, TSHR antag)
CO[C@H]1/C=C/O[C@@]2(C)Oc3c(C)c(O)c4c(O)c(c5c(c4c3C2=O)NC2(CCN(CC(C)C)CC2)N=5)=NC(=O)/C(C)=C\C=C\[C@H](C)[C@H](O)[C@@H](C)[C@@H](O)[C@@H](C)[C@H](OC(C)=O)[C@@H]1C	VDR inh 39.8µM! (no result: TSHR antag)
COc1ccc(-c2csc(-c3ccc(O)cc3)n2)cc1	PLK1 PBD inh 21.2µM, Vif-A3G inh inconclusive, VDR inh inconclusive
Nc1ccc2nc(SCC(=O)c3ccccc3)sc2c1	none
O=C(CCC1CCCN(C(=O)C2=CCCC2)C1)N1CCN(c2ccccn2)CC1 (stereo not given)	none
Cc1cc(N2C(=O)C(O)=C(C(=O)c3cc4ccccc4o3)C2c2ccc(Br)cc2)no1 (stereo not given)	PLK1 PBD inh 21µM, VDR inh inconclusive
O=C(NC(NC(=S)Nc1ccccc1C(=O)O)C(Cl)(Cl)Cl)c1ccccc1 (stereo not given)	PLK1 PBD inh 6µM, VDR inh 79µM
CCOC(=O)c1nn(-c2ccccc2)c(=O)c2c(N)scc12	PLK1 PBD inh 2.7µM
Cn1c(=O)n(-c2cccc(Cl)c2)c(=O)c2sc3ccccc3c21	none (no result: PLK1 PBD inh, TSHR antag)
CC(=C\c1ccccc1)/C=C1/SC(=S)N(C(C(=O)O)C(C)C)C1=O (stereo not given)	PLK1 PBD inh 30µM, VDR inh inconclusive
COc1ccc(-c2ccc(F)cc2)cc1C1C2C=CCC(C)C2C(=O)N1Cc1ccccc1 (stereo not given)	none (no result: PLK1 PBD inh, TSHR antag, Vif-APOBEC3F blk)
COc1cc2c(cc1NC(=O)CN1CCN(S(=O)(=O)c3ccccc3F)CC1)oc1ccccc12	PLK1 PBD inh 3.4µM
CCN1C(=O)/C(=C2/Sc3ccc(OC)cc3N2C)SC1=Nc1cccc(O)c1	Vif-A3G inh 10µM, Vif-APOBEC3F blk inconclusive
O=C1/C(=C/c2ccncc2)SC(=S)N1Nc1ccccc1	PLK1 PBD inh 5.3µM, VDR inh 50µM
Cn1nc(C(C)(C)C)c([N+](=O)[O-])c1C(=O)NCCO	PLK1 PBD inh 24µM, VDR inh inconclusive
O=C(CN1CCN(C(=O)c2ccccc2)CC1)Nc1cc(S(=O)(=O)N2CCCC2)ccc1Cl	none
COc1ccccc1C(C)NCC(=O)c1c(C)[nH]c2ccccc12 (stereo not given)	none (no result: PLK1 PBD inh, TSHR antag, Vif-APOBEC3F blk, VDR inh)
CCOC(=O)C1=C(C)NC(C)=C(C(=O)OCC)C1c1ccccc1C=CC(=O)OC(C)(C)C	none (no result: PLK1 PBD inh, TSHR antag, Vif-A3G inh, Vif-APOBEC3F blk)
CC(C)N1CCc2c(sc(NC(=O)c3ccc(S(=O)(=O)N4CCc5ccccc54)cc3)c2C(N)=O)C1	Vif-A3G inh 20µM, Vif-APOBEC3F blk 6.3µM
CCC(C(=O)O)N1C(=O)/C(=C/C(C)=C/c2ccccc2)SC1=S (stereo not given)	PLK1 PBD inh 24µM, VDR inh inconclusive
COc1ccc(N2C(=NC(=O)C3CCCCC3)SC3CS(=O)(=O)CC32)c(OC)c1 (stereo not given)	PLK1 PBD inh 11.9µM, VDR inh inconclusive
Cc1ccc(-c2ccc(CCC(=O)O)n2C(C)C)cc1	PLK1 PBD inh inconclusive
CCCN1CNc2c(c(=O)[nH]c(=S)n2CCc2ccc(C)cc2)C1	none (no result: PLK1 PBD inh, TSHR antag, Vif-A3G inh, Vif-APOBEC3F blk)
O=C(Nc1ccc(S(=O)(=O)N2CCOCC2)cc1)c1ccc2c(c1)S(=O)(=O)c1ccccc1C2=O	none
Cc1no[n+]([O-])c1COc1ccc(/C=C(\C#N)C(N)=O)cc1	PLK1 PBD inh 21.2µM, VDR inh inconclusive
O=C(O)c1cc(-c2ccc(/C=C3\NC(=O)N(c4ccc(Cl)cc4)C3=O)o2)ccc1Cl	PLK1 PBD inh 11.9µM
C/C(=N\NC(=O)c1ccncc1)c1ccc(N2CCOCC2)cc1	none
O=C(/C=C/c1ccco1)N1CCc2ccccc21	Vif-A3G inh inconclusive, Vif-APOBEC3F blk 11µM
Cc1nc(CCN2C(=O)c3ccccc3C2=O)n[nH]1	PLK1 PBD inh 7.5µM, VDR inh inconclusive
O=C(NNc1ccc([N+](=O)[O-])cc1)c1ccccc1Cl	none
Cc1ccc(NC(=O)[C@@H](C)NC(=O)[C@@H]2Cc3ccccc3CN2)cc1	none
CCOC(=O)C1=C(CSc2nc(C)ccc2C#N)OC(N)=C(C#N)C1c1cccc(OC)c1OC (stereo not given)	PLK1 PBD inh 21µM
C=CC[n+]1cccc2cccc(O)c21	none (no result: PLK1 PBD inh, TSHR antag, Vif-APOBEC3F blk, VDR inh)
CC(C)N1CCc2c(sc(NC(=O)c3ccc(S(=O)(=O)N4CCOCC4)cc3)c2C#N)C1	Vif-APOBEC3F blk 13µM
Cc1cc(C)c2c(n1)SCCN2C(=O)Nc1ccc(C(=O)Nc2ccc(C(C)C)cc2)cc1	none (no result: PLK1 PBD inh, TSHR antag)
Cc1ccc(NC(=O)c2cc3ccccc3oc2=N)cc1	none
c1ccc2oc(-c3csc(NCC4CCCO4)n3)cc2c1 (stereo not given)	VDR inh 79µM
COc1ccc(OC)c(C2C(C(=O)c3ccc(C)o3)=C(O)C(=O)N2c2cc(C)on2)c1 (stereo not given)	PLK1 PBD inh 24µM, VDR inh inconclusive
CCOc1cc(/C=C2/C(=O)N(c3ccccc3)N=C2C)ccc1OC(=O)c1cccs1	PLK1 PBD inh 2.1µM, VDR inh inconclusive
CC1CCCC(NC(=O)CCS(=O)(=O)c2ccc3c(c2)NC(=O)CS3)C1C (stereo not given)	PLK1 PBD inh 30µM, VDR inh inconclusive
COC(=O)C1C2CC3c4[nH]c5cc(OC)ccc5c4CCN3CC2CC(O)C1OC (stereo not given)	Vif-APOBEC3F blk inconclusive (no result: TSHR antag)
O=C(CSc1nc2[nH]ncc2c(=O)[nH]1)NCc1ccccc1	none
